Gal4-VP16 FLuc – counter-screen for ROR gamma inhibitors: Gal4-VP16 reporter; Drosophila S2 Gal4-VP16 UAS-luciferase, luminescence, 20 h; Potency, µM (titrated, usually from 53.6 µM), usual class: inhibitors; hit rate 3.5% among 310,000; AID 2546;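 also: Gal4-VP16 expression switched on by copper sulfate through the metallothionein promoter; nearly all actives have a fitted effect of over 50% in size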
TDP1 cell noCPT – qHTS for Inhibitors of human tyrosyl-DNA phosphodiesterase 1 (TDP1): qHTS in cells in absence of CPT; hit rate 15% among 420,000; Potency, µM (top dose mostly 46.2 µM), usual class: inhibitors; DT40 Tdp1-/- hTDP1 cells, no CPT, ATP luminescence, 48 h; also: nearly all actives have a fitted effect of over 55% in size
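Luminescent ATP content (CellTiter-Glo) served as the growth readout. Knockout chicken DT40 cells expressing human TDP1 were exposed to compounds without camptothecin for a minimum 48 hr at 37 °C.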
TDP1 inh – blocks human tyrosyl-DNA phosphodiesterase 1; Q9NUW8; recombinant TDP1, AlphaScreen DNA substrate cleavage; Potency, µM (doses to about 130 µM), actives largely listed as inhibitors; hit rate 0.28% among 350,000; also: nearly all actives have a fitted effect of over 40% in size
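Signal: AlphaScreen proximity between streptavidin donor and anti-FITC acceptor beads on intact substrate. Reaction: Tdp1 1 nM, substrate 15 nM final, 5 min RT after 15 min compound preincubation.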
RORgamma inh – inhibitors of mouse ROR gamma transcriptional activity; P51450; Drosophila S2 Gal4-RORgamma UAS-luciferase reporter, 20 h; Potency, µM (highest dose often 53.6 µM), hits mostly inhibitors; hit rate 5.4% among 310,000; AID 2551; also: nearly all actives have a fitted effect of over 60% in size
Target sequence (P51450 whole entry, looked up, the tested form may be a part): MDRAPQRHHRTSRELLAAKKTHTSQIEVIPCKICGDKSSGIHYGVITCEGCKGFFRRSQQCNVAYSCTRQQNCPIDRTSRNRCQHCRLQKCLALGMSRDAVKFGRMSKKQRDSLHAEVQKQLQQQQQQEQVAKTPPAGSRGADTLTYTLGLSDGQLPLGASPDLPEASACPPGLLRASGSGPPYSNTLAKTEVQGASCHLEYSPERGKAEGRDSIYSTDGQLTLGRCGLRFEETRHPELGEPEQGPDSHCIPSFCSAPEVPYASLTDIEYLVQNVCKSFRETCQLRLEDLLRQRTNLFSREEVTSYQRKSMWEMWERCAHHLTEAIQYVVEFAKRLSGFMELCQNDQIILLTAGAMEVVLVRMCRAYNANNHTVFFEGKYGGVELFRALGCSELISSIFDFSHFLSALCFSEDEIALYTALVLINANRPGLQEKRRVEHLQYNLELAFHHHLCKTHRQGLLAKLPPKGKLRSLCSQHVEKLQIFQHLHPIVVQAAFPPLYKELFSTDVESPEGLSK
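A Gal4/UAS one-hybrid system in insect cells: metallothionein-promoter Gal4–ROR gamma fusion plus Photinus luciferase reporter. Copper sulfate 700 uM final, 20 hr ambient incubation, luminescent detection after 10 min with reagent.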
DT40 TDP1 CPT – DT40-hTDP1 cell growth loss with CPT. chicken DT40 Tdp1-/-;hTDP1 cells + 20 nM CPT, ATP luminescence, 48 h. Potency, µM (doses to about 46.2 µM), usual class: inhibitors. hit rate 12% among 420,000; also: nearly all actives have a fitted effect of over 55% in size
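Chicken DT40 Tdp1-/- cells stably complemented with human TDP1 were seeded at 400 cells/well in medium containing 20 nM camptothecin, exposed to pin-transferred compounds, and grown at 37 °C for at least 48 hr. Viability was read as ATP luminescence.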
A number is an active result; [ ] = dose if it differs, or a comment. Rows were chosen to be rich in hits. Some 19% of all compounds tested hit in one or more screens of this group. Calls follow the shape of the dose curve; as a rule, active = well fitted curve in the direction sought with a large enough effect; inconclusive = small, poorly fitted or top-dose-only effect, or another doubt; inactive = no such curve, though single readings can be large; an effect the other way counts as inactive or inconclusive.

Results for COc1ccc(Nc2nc(-c3cccs3)nc3ccccc23)cc1 ?
Gal4-VP16 FLuc: inactive; TDP1 cell noCPT: 23µM; TDP1 inh: inactive; RORgamma inh: inconclusive; DT40 TDP1 CPT: inconclusive

What do the screens show for `CC(C)Cc1ccc(C(C)CC2=CCC(CN(C)C)C2=O)cc1` (stereo not given)?
TDP1 cell noCPT: 4.61µM; DT40 TDP1 CPT: 4.61µM

How did O=C(Nc1nnc(Cc2ccccc2)s1)Nc1ccccc1F do in these assays?
Gal4-VP16 FLuc: inactive; TDP1 cell noCPT: inactive; TDP1 inh: inactive; RORgamma inh: inactive; DT40 TDP1 CPT: inconclusive

What do the screens show for `Cc1ccc(C)c(NC(=O)CN2C(=O)CSc3nc(C)cc(C)c32)c1`?
TDP1 cell noCPT: inactive; TDP1 inh: inactive; DT40 TDP1 CPT: inactive

What do the screens show for `Oc1ccc(Cl)cc1/C=N/c1nccs1`?
Gal4-VP16 FLuc: inactive; TDP1 cell noCPT: 11µM; TDP1 inh: inactive; RORgamma inh: inactive; DT40 TDP1 CPT: 13µM

What do the screens show for `Cc1ccc(-c2nnn(C/C(N)=N/O)n2)cc1`?
Gal4-VP16 FLuc: 2.8µM; TDP1 cell noCPT: inactive; TDP1 inh: inactive; RORgamma inh: 2.8µM; DT40 TDP1 CPT: inactive

Results for CN1CCN(S(=O)(=O)c2ccc(-c3ccc(Cl)cc3)cc2)CC1 ?
Gal4-VP16 FLuc: inactive; TDP1 cell noCPT: inconclusive; TDP1 inh: inactive; RORgamma inh: inconclusive; DT40 TDP1 CPT: inconclusive

What do the screens show for `Cc1csc(NC(=O)CSc2nc3ccccc3c(=O)[nH]2)n1`?
Gal4-VP16 FLuc: inactive; TDP1 cell noCPT: inactive; TDP1 inh: inactive; RORgamma inh: inactive; DT40 TDP1 CPT: inactive

Results for CN1CCc2ccc3c4c2[C@]1(C)Cc1cccc(c1-4)OCO3 ?
Gal4-VP16 FLuc: inactive; TDP1 inh: inactive; RORgamma inh: inactive

How did COc1ccc(-c2noc(-c3cccs3)n2)cc1OC do in these assays?
Gal4-VP16 FLuc: inactive; TDP1 cell noCPT: inconclusive; TDP1 inh: inactive; RORgamma inh: inactive; DT40 TDP1 CPT: inactive

How did Cc1ccc(NC(=O)Cn2c(=S)[nH]c3ccccc32)cc1 do in these assays?
Gal4-VP16 FLuc: inactive; TDP1 cell noCPT: inconclusive; TDP1 inh: inactive; RORgamma inh: inactive; DT40 TDP1 CPT: inactive

Results for O=C(NC1CC1)c1ccc(CSCc2ccccc2Cl)o1 ?
Gal4-VP16 FLuc: inactive; TDP1 cell noCPT: inconclusive; TDP1 inh: inactive; RORgamma inh: inconclusive; DT40 TDP1 CPT: inconclusive

What do the screens show for `COC(=O)C1=C(C)C(c2ccc(OC)cc2)NC(=S)N1` (stereo not given)?
Gal4-VP16 FLuc: inactive; TDP1 cell noCPT: inactive; TDP1 inh: inactive; RORgamma inh: 10µM; DT40 TDP1 CPT: inactive

Results for O=C(NN1C(=O)NC2(CCCCC2)C1=O)c1ccc(-c2ccc([N+](=O)[O-])cc2)o1 ?
Gal4-VP16 FLuc: inactive; TDP1 cell noCPT: 20.6µM; TDP1 inh: inactive; RORgamma inh: inactive; DT40 TDP1 CPT: 20.6µM

What do the screens show for `Cc1ccccc1NC(=O)CSc1cn(CC(=O)N(C(C)C)C(C)C)c2ccccc12`?
TDP1 cell noCPT: 15µM; TDP1 inh: inactive; DT40 TDP1 CPT: inconclusive

How did O=C(NC1CCS(=O)(=O)C1)c1cccc(Br)c1 (stereo not given) do in these assays?
TDP1 cell noCPT: inactive; DT40 TDP1 CPT: inactive

How did O=C1C2CCCN2C(=O)N1CCN1CCN(c2cccc(C(F)(F)F)c2)CC1 (stereo not given) do in these assays?
TDP1 cell noCPT: 8.2µM; DT40 TDP1 CPT: inactive

How did COc1ccc(NC(=O)Nc2ccc(F)c(Cl)c2)cc1 do in these assays?
Gal4-VP16 FLuc: inconclusive; TDP1 cell noCPT: 16µM; TDP1 inh: inactive; RORgamma inh: inconclusive; DT40 TDP1 CPT: inconclusive
